Measurements reported in the supplement of paper PMC6555819.

These sequences were tested on RXRa homodimer (NR concentration 180 nM) (assay: PBM binding z-score (relative to random genomic background probes); higher = stronger binding; sequences stand for … in GC…GCGATTGACAGCGTAGAATGAAGG).
Summary of the method: (§1)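 Probes were double-stranded and carried 34-nt variable regions with direct-repeat seeds, single-nucleotide variants, half-site ablations and random human genomic background sequences, printed on custom Agilent 4×180K protein-binding microarrays. Arrays were incubated 1 h with ligand-free nuclear receptor dimers in PBS pH 7.4, 2% milk, 0.02% Triton X-100, 1 mM DTT, 0.2 mg/mL BSA and 0.4 mg/ml salmon testes DNA. Antibodies against each partner (one per run) detected binding, and scanned fluorescence was regression-normalized. Binding z-scores use the random background probes as reference.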
In the case of TCTCGGAGGACACAAAGGTCAGAGCTTTCCAGAG, the PBM binding z-score is reported as 4.32.
For ACTAGTTGGTCAGCTGAGGTCACACCCAATTCGG, the PBM binding z-score was 3.47.
Work on TAGCCTAGGTCATTCAGGGGCCAGCATAGAAAGC yielded a PBM binding z-score of 2.92.
With CGTCCAAGGTCACGGTCAGTGAAAGAGACTCGAA the PBM binding z-score was 7.6.
In the case of AGAATGAGGTCATTAAGATCAGGGAATTGCGGTC, the PBM binding z-score is reported as 6.72.
With GCTTACGGGTCCAAGGTTATAGCATGAATAGAAT the PBM binding z-score was 0.914.
In the case of TACCCTAGGTCATTGGGCCAGTATAGTACGCATC, the PBM binding z-score is reported as 3.19.
CGTCAAAGATCAAGGTAACGTAACAGAAAGCAGC was tested, and the PBM binding z-score was 0.691.
CCTTACGGGTCACGTGGTTATAGCACGACGAGCG was tested, and the PBM binding z-score was 6.08.
AACGAAAGGTCGAAGGTGAGTATACCCACCCGAA showed a PBM binding z-score of 5.29.
CAAACTAGGTCACTAAAGGTCAAAGTCGAATGAC showed a PBM binding z-score of 7.61.
ATATGTAGGTTATCTGGGGTCATTCAGACTAGGC showed a PBM binding z-score of 5.88.
CGTCCGAGGTCATAGGAGGTCAGTGAAGACAGAT showed a PBM binding z-score of 7.49.
Work on GCTGCTAGGTCAACTGATGGTCACCTAAAGCTCG yielded a PBM binding z-score of 3.52.
In the case of CCTACTGGGCCAAAAAGGTCATTGATGCCGATAA, the PBM binding z-score is reported as 5.23.
For CGAACAAGGTCATCCAGGACAGTGAATACATTGA, the PBM binding z-score was 6.46.
For TCTTGTAGGTCAATAGAGGTTAAGAAAGTGCGCT, the PBM binding z-score was 4.31.
With GATACAGGGTCAAGGTCAGAGTACGCGTATTGAT the PBM binding z-score was 6.63.
With TAGCCTAGGTCGTTCAGGGGCCAGTATAGAAAGC the PBM binding z-score was 0.583.
ATATGTAGGTTAAGCGTCATTCAGGTTGGTTCGC gave a PBM binding z-score of 1.15.
AGAATGGGGTTATACGTAGATCAGGGAAGAAAGT gave a PBM binding z-score of 4.17.
Work on AATAAAGGGTCATCGTAGGCCAGAGTACGCACAG yielded a PBM binding z-score of 6.51.
With CGTCAAAGTTCAAGGTCACGTAACAGAAAGCAGC the PBM binding z-score was 7.07.
With CAGCATAGGTCAGGGCCAGTATAGGAGGAACGTT the PBM binding z-score was 3.33.
Sequence TTGCCTAGGTCATTGGGCCAGTATAGTACGCATC has a PBM binding z-score of 2.8.
TATAAAGGGTCAAAGGCCAGAGTACGAATGTCGA gave a PBM binding z-score of 7.08.
With TAGCCTAGGTCATTCAGGGGCCACTATAGAAAGC the PBM binding z-score was 3.21.
AGTCAAAGTTTATCTAGGTAACGTAAGATATGCT was tested, and the PBM binding z-score was 0.551.
For CGAACTACGTCATCCAGGACAGTGAATACATTGA, the PBM binding z-score was 0.2.
Work on CGCACTAGGTCATCCAGGACAGTGAATACATTGA yielded a PBM binding z-score of 2.76.
CGTCCAAGGTCTAGGTCAGTGAAAGAGACTCGAA showed a PBM binding z-score of 0.486.
CAAACTAGTTCAAGAGGTCAAAGTCCGCTTCCCG showed a PBM binding z-score of 7.43.
Work on ATATGTAGGTTGGGGTCATTCAGAAAGTAGGGAA yielded a PBM binding z-score of 7.
With CGTCCAAGGACAATGCTAGGTCAGTGAAAGCATT the PBM binding z-score was 0.146.
CCAGACAGGTGAGAAGGTAACTCAGCCTCGATTA showed a PBM binding z-score of 0.448.
In the case of CATACAGGGTCGGCTAGGCCAGAGTAGGGACGGC, the PBM binding z-score is reported as 0.983.
ACTCGGAGGACAAAGGTCAGGGCTACGCCAGTGA was tested, and the PBM binding z-score was 6.71.
For TTACCAAGGTGAACGGTCGTTGATGCACGCCTTG, the PBM binding z-score was 1.24.
GTTACAGGGTCAAGGCCAGAGTACGCGTATTGAT gave a PBM binding z-score of 6.16.

Each sequence was assayed on THRa:RXRa (NR concentration 90 nM, RXRa partner concentration 90 nM) in the same assay as above.
Summary of the method: as §1
TCTCGGAGGACACAAAGGTCAGAGCTTTCCAGAG gave a PBM binding z-score of 3.45.
With ACTAGTTGGTCAGCTGAGGTCACACCCAATTCGG the PBM binding z-score was 5.
Sequence TAGCCTAGGTCATTCAGGGGCCAGCATAGAAAGC has a PBM binding z-score of 3.55.
CGTCCAAGGTCACGGTCAGTGAAAGAGACTCGAA gave a PBM binding z-score of 4.29.
Work on AGAATGAGGTCATTAAGATCAGGGAATTGCGGTC yielded a PBM binding z-score of 4.38.
With GCTTACGGGTCCAAGGTTATAGCATGAATAGAAT the PBM binding z-score was 1.34.
TACCCTAGGTCATTGGGCCAGTATAGTACGCATC showed a PBM binding z-score of 3.08.
For CGTCAAAGATCAAGGTAACGTAACAGAAAGCAGC, the PBM binding z-score was 1.33.
CCTTACGGGTCACGTGGTTATAGCACGACGAGCG showed a PBM binding z-score of 3.04.
With AACGAAAGGTCGAAGGTGAGTATACCCACCCGAA the PBM binding z-score was 2.16.
In the case of CAAACTAGGTCACTAAAGGTCAAAGTCGAATGAC, the PBM binding z-score is reported as 5.
With ATATGTAGGTTATCTGGGGTCATTCAGACTAGGC the PBM binding z-score was 5.46.
CGTCCGAGGTCATAGGAGGTCAGTGAAGACAGAT was tested, and the PBM binding z-score was 5.37.
Sequence GCTGCTAGGTCAACTGATGGTCACCTAAAGCTCG has a PBM binding z-score of 3.38.
With CCTACTGGGCCAAAAAGGTCATTGATGCCGATAA the PBM binding z-score was 3.12.
Sequence CGAACAAGGTCATCCAGGACAGTGAATACATTGA has a PBM binding z-score of 4.53.
For TCTTGTAGGTCAATAGAGGTTAAGAAAGTGCGCT, the PBM binding z-score was 4.71.
In the case of GATACAGGGTCAAGGTCAGAGTACGCGTATTGAT, the PBM binding z-score is reported as 4.45.
In the case of TAGCCTAGGTCGTTCAGGGGCCAGTATAGAAAGC, the PBM binding z-score is reported as 2.04.
ATATGTAGGTTAAGCGTCATTCAGGTTGGTTCGC was tested, and the PBM binding z-score was 0.543.
For AGAATGGGGTTATACGTAGATCAGGGAAGAAAGT, the PBM binding z-score was 2.8.
Sequence AATAAAGGGTCATCGTAGGCCAGAGTACGCACAG has a PBM binding z-score of 4.49.
Work on CGTCAAAGTTCAAGGTCACGTAACAGAAAGCAGC yielded a PBM binding z-score of 4.54.
CAGCATAGGTCAGGGCCAGTATAGGAGGAACGTT was tested, and the PBM binding z-score was 1.65.
Sequence TTGCCTAGGTCATTGGGCCAGTATAGTACGCATC has a PBM binding z-score of 2.89.
For TATAAAGGGTCAAAGGCCAGAGTACGAATGTCGA, the PBM binding z-score was 3.11.
In the case of TAGCCTAGGTCATTCAGGGGCCACTATAGAAAGC, the PBM binding z-score is reported as 3.89.
In the case of AGTCAAAGTTTATCTAGGTAACGTAAGATATGCT, the PBM binding z-score is reported as 1.6.
For CGAACTACGTCATCCAGGACAGTGAATACATTGA, the PBM binding z-score was 1.27.
CGCACTAGGTCATCCAGGACAGTGAATACATTGA gave a PBM binding z-score of 3.73.
In the case of CGTCCAAGGTCTAGGTCAGTGAAAGAGACTCGAA, the PBM binding z-score is reported as 1.86.
Sequence CAAACTAGTTCAAGAGGTCAAAGTCCGCTTCCCG has a PBM binding z-score of 3.77.
ATATGTAGGTTGGGGTCATTCAGAAAGTAGGGAA gave a PBM binding z-score of 4.34.
In the case of CGTCCAAGGACAATGCTAGGTCAGTGAAAGCATT, the PBM binding z-score is reported as 2.91.
In the case of CCAGACAGGTGAGAAGGTAACTCAGCCTCGATTA, the PBM binding z-score is reported as 0.425.
CATACAGGGTCGGCTAGGCCAGAGTAGGGACGGC showed a PBM binding z-score of 0.966.
ACTCGGAGGACAAAGGTCAGGGCTACGCCAGTGA gave a PBM binding z-score of 3.63.
TTACCAAGGTGAACGGTCGTTGATGCACGCCTTG showed a PBM binding z-score of 1.93.
Sequence GTTACAGGGTCAAGGCCAGAGTACGCGTATTGAT has a PBM binding z-score of 3.62.
